From the supplement of paper PMC6555819

Experiments:
Experiment in all cases: PBM binding z-score (relative to random genomic background probes); higher = stronger binding; sequences stand for … in GC…GCGATTGACAGCGTAGAATGAAGG
[1] = test system: FXR:RXRa (NR concentration 270 nM, RXRa partner concentration 90 nM)
Method in brief: (§1)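 Ligand-free nuclear receptor dimers were applied to custom Agilent 4×180K protein-binding microarrays whose double-stranded probes carried direct-repeat seeds, single-nucleotide variants, half-site ablations and random human genomic background sequences in 34-nt variable regions. Incubation lasted 1 h. Binding z-scores were computed against the random background probes from regression-normalized fluorescence.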

[2] = test system: LXRa:RXRa (NR concentration 270 nM, RXRa partner concentration 90 nM)
Method in brief: as §1

[3] = test system: LXRa homodimer (NR concentration 270 nM)
Method in brief: as §1

[4] = test system: LXRb:RXRa (NR concentration 270 nM, RXRa partner concentration 90 nM)
Method in brief: as §1

[5] = test system: LXRb homodimer (NR concentration 270 nM)
Method in brief: as §1

[6] = test system: PPARa:RXRa (NR concentration 270 nM, RXRa partner concentration 90 nM)
Method in brief: as §1

[7] = test system: PPARg:RXRa (NR concentration 180 nM, RXRa partner concentration 90 nM)
Method in brief: as §1

[8] = test system: PPARg:RXRa 270nM:90nM, anti-RXR (NR concentration 270 nM, RXRa partner concentration 90 nM)
Method in brief: as §1

[9] = test system: PPARg:RXRa 30nM:10nM, anti-RXR (NR concentration 30 nM, RXRa partner concentration 10 nM)
Method in brief: as §1

[10] = test system: PPARg:RXRa 90nM:30nM, anti-RXR (NR concentration 90 nM, RXRa partner concentration 30 nM)
Method in brief: as §1

Sequence	PBM binding z-score [1]	PBM binding z-score [2]	PBM binding z-score [3]	PBM binding z-score [4]	PBM binding z-score [5]	PBM binding z-score [6]	PBM binding z-score [7]	PBM binding z-score [8]	PBM binding z-score [9]	PBM binding z-score [10]
ACTTACGGGTCAACGAGGTTATTGCACGCGTATA	6.87	5.03	1.72	4.44	0.685	5.64	5.89	5.22	1.88	3.88
AGAGCGAGGGCACGCTGAGTTGATAGCAGAGTAG	0.547	0.397	-0.567	-0.142	-1.31	1.17	0.555	-0.0392	-0.58	-0.152
CTCGACAGGTCGTGCTCAGGTGAGTATACCAAAC	0.806	0.431	-0.39	0.643	-0.717	1.59	0.0674	0.515	-0.386	-0.107
CATACTGGGCCAAAGGTCATTGATTCCAATGCTC	5.32	5.39	4.2	5.17	1.29	6.71	11.9	10.1	10.1	11.1
TCTAGCAGGCCAGATGGTCACTCAAGAGGTACGG	-1.05	-0.551	-0.782	-1.05	-1.42	-0.0486	0.594	0.971	1.81	1.28
ACTGGTTGGTCAGCTGAGGTCACACACAATTCGG	3.86	3.31	2.58	3.6	0.876	3.6	1.53	2.1	0.448	1.43
GCTTGTAGATCAAAGTTAAGAAAGACTAAGCTAA	-0.479	-0.533	-0.585	-0.487	-0.917	1.18	2.55	4.31	2.13	4.45
AGTCAAAGTTCACTAGGTCACGTAAGATTCAGCT	6.19	6.11	5.68	4.32	1.45	6.04	9.33	7.67	4.81	7.31
TCTAGCAGGCCAGAGGGTCCCTCAAGAGGTACGG	-1.21	-0.594	-0.832	-1.08	-1.75	-0.293	0.254	1.14	1.15	0.873
GATACAGGGTCAGCTAGAAGCCAGAGTATGGAAA	4.4	2.38	-0.483	2.13	-0.479	4.45	3.76	3.04	1.33	1.83
GGAACGAGAGCAAAGTTGATAGCATCTGTCGACG	-0.381	-0.564	-0.809	-0.767	-1.1	2.02	3.1	4.59	3.13	5.43
GCTATTAGTTGAAAGGGGAACCGAATGATTCTCG	0.138	0.218	-0.112	-0.0843	-0.157	0.798	1.19	3.07	1.25	2.62
CAAACTAGGTCAAGAGGCCAAAGTCCGCTTCCCG	3.54	2.84	0.509	1.81	-0.0945	4.7	7.87	6.59	4.48	6.47
CCAGACAGGTGAATGGTAACTCAGTCTGGTACGC	-0.448	-0.493	-0.271	-0.246	-0.723	0.129	0.419	0.128	-0.647	-0.216
ACAGACAGGGGAGTGAAGGTAACTCAGCTGGACG	0.0883	0.0557	-0.294	0.312	0.211	0.211	0.82	0.301	-0.0675	0.442
CAAACTAGGTGACCGGAAGGTCAAAGTCCGCATG	6.44	4.09	4.16	3.51	0.36	4.99	6.71	5.5	3.01	5.06
CCGACTGGGGCAGAAAGGTTACCTTACCATCCGG	-0.0725	0.286	-0.251	0.547	-1.39	1.73	1.36	2.55	0.398	1.91
CCTTACGAGTCAAGGTTATAGCACGGGTGGTACG	0.585	0.946	-0.0296	0.739	0.332	1.28	0.716	0.135	-0.0857	-0.0269
GACACAGGGTCAAGGCCAGAGTACGCGTATTGAT	6.96	4.02	-0.483	3.38	-0.662	5.47	5.53	5.57	1.65	4.01
GCTATTAGTTGAAACGGCAACCGAATGATTCTCG	-0.263	-0.34	-0.23	-0.237	0.111	-0.33	0.341	-0.00574	0.0955	0.0763
CTTTACGGGTCACTGACAGGTTATAGCATTTGGA	5.62	5.09	1.02	3.91	0.469	5.46	5.06	5.14	2.12	4.01
GCATATAGGTAATACAAGGTGAAAATCCGATTGT	0.325	1.44	0.125	0.602	-0.207	1.5	1.55	1.09	0.599	0.773
CCTAGCTGGCCAATCTGGGTCACTCAAGGCTTGA	0.656	0.35	-0.714	0.665	-1.32	2.6	1.43	1.89	-0.389	1.26
GCTAGCAGGCCATTTGGGTCACTCGATGACGGGC	-0.0398	-0.0743	-0.738	-0.0448	-0.791	1.25	0.641	0.713	-0.472	0.633
